Source: PubChem
This is a sample that favours compounds with a hit; in the whole collection about 20% have one here.
Cycloheximide cs = counter-screen hit for Shiga toxin inhibitors, cycloheximide | cell reporter, cycloheximide protein synthesis inhibition counterscreen | hit rate 12% among 300,000 | max response, % | AID 2314; in the data active means max response mostly above about 13%, no sharp cut-off; inactive means mostly below about 14%; further: read at 38.3 µM for the half of the compounds with a filed dose; 0% is about no effect
HCMV antiviral = inhibitors of human cytomegalovirus; HFF cells, HCMV-luciferase reporter, 72 h; stronger effect = lower value; activity change, negative = inhibition, % at 57.5 µM; hit rate 4.5% among 410,000; AID 1259415; in the data active means activity change below about -60%; inconclusive means no clear call, values can overlap the other calls; inactive means above about -39%; further: on the % scale 0 is the no-effect control and ±100 the full control effect
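HFF cells seeded 16 h at 37C, treated with compounds, infected with luciferase-reporter HCMV at MOI 1 PFU/cell; luciferase read at 72 h post infection, normalized to buffer-only and Salinomycin controls.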
Pf growth 48h = inhibits P. falciparum growth in the first generation, 48 h | P. falciparum luciferase growth in erythrocytes, 48 h | Potency, µM (top dose mostly 28.7 µM), without a hit: at the highest dose activity change, negative = inhibition, usual class: inhibitors | hit rate 5.9% among 310,000; further: potency means the concentration at half of the fitted maximal effect; on the % scale 0 is the no-effect control and ±100 the full control effect
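Erythrocytes infected with P. falciparum carrying an integrated firefly luciferase reporter (2% hematocrit, 0.1% parasitemia final) were exposed to compounds in RPMI 1640 with 0.5% Albumax at 37 C, 5% CO2. Growth inhibition was scored as reduced luminescence.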
Pf growth 96h = inhibits malaria parasite growth, 96 h | Potency, µM (series often up to 28.7 µM), inactives show top-dose activity change, negative = inhibition, usual class: inhibitors | P. falciparum luciferase reporter growth, 96 h | hit rate 6.9% among 320,000 | AID 504834; further: potency means the concentration at half of the fitted maximal effect; on the % scale 0 is the no-effect control and ±100 the full control effect
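Two-generation exposure (96 h) targets delayed-death phenotype. Reporter parasites carrying integrated firefly luciferase, in red cells at 2% hematocrit and 0.05% parasitemia final, kept at 37 C, 5% CO2; luminescence loss indicates inhibition.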
Shiga toxin inh = Shiga toxin inhibition. AID 2315. inhibition, % at 38.7 µM. Vero cells, Shiga toxin protein synthesis inhibition reporter. hit rate 9.2% among 290,000; in the data active means inhibition mostly above about 28%, no sharp cut-off; inactive means mostly below about 43%; further: 0% is about no effect
Active calls of the source: *; ? = inconclusive; . = no result shown; [ ] = remark or other dose. Unless noted, the call rests on the fitted dose curve; in most records, active means well fitted inhibition curve with a large enough effect; inconclusive means small, poorly fitted or top-dose-only effect, or another doubt; inactive means no such curve, though single readings can be large or run the other way.

SMILES	Cycloheximide cs	HCMV antiviral	Pf growth 48h	Pf growth 96h	Shiga toxin inh
O=c1ccccn1CCOc1ccc(Cl)cc1	33*	42	-5%	-28%	35*
Nc1ccccc1C(=O)NC(=O)Nc1ccc(Oc2ncc(Br)cn2)c(Cl)c1	.	-87*	.	.	.
O=C(O)c1ccc(N=NN2CCCCC2)cc1	53*	61	0%	38%	57
Cn1ccnc1SCC(=O)Nc1ccc2c(c1)OCO2	41*	67	173%	42%	69
CCCC(=O)N(CCN1CCOCC1)c1nc2cc(C)c(C)cc2s1	51*	0	149%	88%	91*
COc1ccc(S(=O)(=O)Nc2cc3c(C(C)=O)c(C)oc3c3ccccc23)cc1	-1	-76*	.	?	-12
COc1ccc(CCN(C(=O)C(F)(F)F)C(C(=O)NC2CCCC2)c2cccs2)cc1OC (centres undefined)	9	-7	?	7.4µM*	-4
CCC(=O)c1cc(F)c(N2CCN(S(=O)(=O)c3ccc(C)cc3)CC2)cc1C	1	-26	?	10µM*	12
COc1ccc(-n2ccnc2SCC(=O)Nc2ccc3c(c2)OCO3)cc1	.	-74*	.	.	.
Cc1cc(Cl)c2oc(C(=O)N3CCN(c4ccncc4)CC3)c(C)c2c1	.	-40	.	.	.
CCOC(=O)c1cn(-c2nc(-c3ccc(Cl)c(Cl)c3)cs2)c2c(F)c(N3CCOCC3)c(F)cc2c1=O	-3	-24	?	?	-12
CC(C)OP(=O)(OC(C)C)C1(O)C(=O)Nc2ccccc21 (centres undefined)	-4	30	-1%	2.6µM*	-8
Cc1oc2c(cc(NS(=O)(=O)c3ccc(F)cc3)c3ccccc32)c1C(=O)O	-3	-16	3%	7.4µM*	3
CCCS(=O)(=O)NC(=O)C1(C)CCN(C(=O)c2oc3ccccc3c2C)C1 (centres undefined)	.	6	.	.	.
COC(=O)c1ccc(N=NN2CCCCCC2)cc1	79*	45	191%	9%	88*
CC1=C(C(=O)Nc2ccccc2)C(c2cccs2)n2nc(SCc3ccccc3F)nc2N1 (centres undefined)	.	1	.	.	.
Cc1cccc(C)c1Nc1sc(C(=O)c2ccccc2)c(N)c1S(=O)(=O)c1ccccc1	.	-62*	.	.	.
O=P(C(=Nc1ccc(Cl)cc1)N1CCOCC1)(N1CCOCC1)N1CCOCC1	-3	-6	-30%	?	17
COc1ccc(Nc2nc(-c3c(C)nc4ncccn34)cs2)cc1	-3	-98*	?	?	-22
CCc1ccc2[nH]c(O)c(N=Nc3nc(-c4ccccc4)cs3)c2c1	-4	?	-7%	21%	27
O=C(NCCc1ccccc1)c1ccc2nc(N3CCOCC3)sc2c1	12*	-8	3%	?	14
Cc1ccc(N2CCN(S(=O)(=O)c3ccc(F)c(C)c3)CC2)c(C)c1	-3	-11	-2%	.	-4
Cc1cc(Cl)c2oc(C(=O)NC3CCC(O)CC3)c(C)c2c1 (centres undefined)	21*	-10	36%	0%	.
CC(=O)c1c(C)oc2c1cc(NS(=O)(=O)c1ccc(C(C)(C)C)cc1)c1ccccc12	.	-17	.	.	.
C/C(=N\Nc1nc(C(C)(C)C)cs1)c1ccc(O)cc1	53*	-22	?	?	121*
SMILES	Cycloheximide cs	HCMV antiviral	Pf growth 48h	Pf growth 96h	Shiga toxin inh
COc1cccc(Oc2nnnn2-c2ccccc2)c1	33*	101	140%	?	146
C/C(=N\Nc1nc(C(C)(C)C)cs1)c1ccccc1	57*	51	26%	-15%	135*
CCCNS(=O)(=O)c1cc2c(cc1Br)CCN2C(=O)CC	.	-15	.	.	.
COc1ccc(-n2nc(C(=O)N(C)C)nc2-c2ccccc2)cc1	-1	9	16%	9.3µM*	-6
Cc1nc2ncccn2c1-c1csc(Nc2ccc(S(N)(=O)=O)cc2)n1	-3	5	?	-54%	-4
Cc1ccc2nc(N(CCN3CCOCC3)C(=O)CCS(=O)(=O)c3ccccc3)sc2c1	.	32	80%	110%	.
CN(C)CCCNC(=O)c1cc(C(=O)c2c(Cl)cccc2Cl)c[nH]1	-5	.	2%[0.00184 µM]	15%	-7
O=C(CCn1cccn1)Nc1ccc(-c2ccno2)cc1	33*	57	46%	6%	34*
C=CCOc1c(Cl)cc(C(=S)N2CCCC2)cc1OCC	-2	-76*	28%	-14%	6
O=C(Nc1ccc2c(c1)CCC2)c1ccc(Cl)nc1	59*	-10	344%	157%	64*
O=c1[nH]c(=O)n(CCOc2ccc(Cl)cc2)cc1Br	-2	3	-6%	.	-12
CCOC(=O)c1c(S(=O)(=O)NCC(=O)Nc2ccc(F)cc2)c(C)n(C)c1C	1	5	11%	?	-8
COC(=O)c1ccc(C(=S)N2CCOCC2)cc1	6	?	14%	-10%	-3
Cc1cc(Cl)c2oc(C(=O)NCC(C)(C)N3CCOCC3)c(C)c2c1	18*	-8	?	22%	37
COCCNC(=O)C(c1ccc(C)o1)N(CCOC)C(=O)Cn1nnc2ccccc21 (centres undefined)	1	?	7%	?	-8
CC(=O)OCOC(=O)CNc1ccccc1OCCOc1ccccc1NCC(=O)OCOC(C)=O	-10	.	.	.	-7
CCOC(=O)c1cn(Cc2cccc(Cl)c2)c2cc(C)nn2c1=O	11	23	-14%	?	-6
Cc1ccc(S(=O)(=O)N(C(=O)c2ccncc2)c2ccc(OC(=O)c3ccncc3)cc2)cc1	-5	-68*	15%	?	-4
Cc1oc2c(cc(NS(=O)(=O)c3ccc(Cl)cc3)c3ccccc32)c1C(=O)OCc1ccccc1	.	28	.	.	.
COc1cc(CNC(=O)c2cc(-c3cc(F)ccc3OC(C)C)n[nH]2)cc(OC)c1	.	10	.	.	.
CC(=O)NS(=O)(=O)c1ccc(N=NN2CCCCC2)cc1	-2	8	14%	?	-7
NS(=O)(=O)c1ccc(N=NN2CCCCC2)cc1	52*	-34	65%	34%	56*
O=C(NCCc1ccccc1)C(=O)NCC(c1cccnc1)N1CCN(c2ccccc2)CC1 (centres undefined)	.	-26	.	.	.
CCn1ncc(Cl)c1C(=O)Nc1ccc2c(c1)CCC2	37*	-35	33%	0%	134*
COC(=O)c1ccc(N=NN2CCOCC2)cc1	41*	124	187%	13%	34*
Cc1oc2c(cc(NS(=O)(=O)c3ccc(C(C)C)cc3)c3ccccc32)c1C(=O)O	-6	25	17%	?	-14
Cc1onc(-c2ccccc2)c1C(=O)N1CCCC(C)(C(=O)NS(=O)(=O)C2CC2)C1 (centres undefined)	.	0	.	.	.
Cc1cc(Cl)c2oc(C(=O)N(C)CCCN3CCOCC3)c(C)c2c1	1	95	-8%	?	4
